The list is not random: actives were taken first. Their share in the collection is about 2.5%.
GRK2 aptamer HTS: inhibitors of human GRK2 displacing RNA aptamer | bead flow cytometry, FAM-aptamer displacement from GRK2 | 330,000 compounds, 0.59% hits | inhibition of aptamer binding, % at 10 µM | P25098;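 active = inhibition of aptamer binding above 40%, roughly 3 SD of noise, on plates passing a quality check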;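 also: median bead fluorescence of bound FAM aptamer so fluorescent compounds give negative values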
Target sequence (P25098 whole entry, looked up): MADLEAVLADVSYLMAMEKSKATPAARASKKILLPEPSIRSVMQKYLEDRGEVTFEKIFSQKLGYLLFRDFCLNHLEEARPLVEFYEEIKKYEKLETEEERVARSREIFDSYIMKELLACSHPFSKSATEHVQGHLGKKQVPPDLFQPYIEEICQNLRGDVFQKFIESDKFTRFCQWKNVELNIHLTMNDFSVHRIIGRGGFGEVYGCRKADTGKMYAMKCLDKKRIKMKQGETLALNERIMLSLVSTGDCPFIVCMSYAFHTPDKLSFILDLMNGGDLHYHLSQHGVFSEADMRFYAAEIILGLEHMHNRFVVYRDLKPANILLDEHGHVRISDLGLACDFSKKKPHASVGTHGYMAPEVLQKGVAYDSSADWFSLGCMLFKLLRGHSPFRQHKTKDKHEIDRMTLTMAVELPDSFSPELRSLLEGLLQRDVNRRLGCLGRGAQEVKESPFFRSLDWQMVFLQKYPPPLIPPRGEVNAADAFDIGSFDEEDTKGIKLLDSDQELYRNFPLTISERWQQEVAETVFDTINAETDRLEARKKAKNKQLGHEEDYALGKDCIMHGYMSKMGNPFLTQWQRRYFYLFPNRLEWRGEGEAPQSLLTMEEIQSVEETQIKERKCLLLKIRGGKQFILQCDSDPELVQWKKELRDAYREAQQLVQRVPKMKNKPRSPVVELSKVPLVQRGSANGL
MEKK2 mut-MEK5: signal of MEK5 binding to mutant human MEKK2 PB1 domain; bead flow cytometry, Alexa488-MEK5 binding to MEKK2 mutant; percent response, % at 10 µM; 290,000 compounds, 0.35% hits; AID 1530; in the data active = percent response above about 24%, passing the limit was not always enough
MEKK3 PB1 HTS: MEKK3-MEK5 PB1 interaction, increase or decrease | AID 1529 | 290,000 compounds, 1.4% hits | bead-based flow cytometry, Alexa488-MEK5 binding to MEKK3; actives lie on both sides; 0 = blocked by unlabeled MEK5, 100 = vehicle | binding response (% of control), % at 10 µM | Q99759;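 active = binding response more than 3 SD above or below the average of its plate-row segment, actives on both sides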;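 also: Alexa488 bead fluorescence after subtracting the streptavidin-only scavenger bead signal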
MEKK2wt PB1 HTS: raises or lowers MEK5 binding to wildtype human MEKK2 PB1 domain; bead flow cytometry, Alexa488-MEK5 binding to MEKK2 WT; actives lie on both sides; binding response (% of control), % at 10 µM; 290,000 compounds, 1.1% hits; AID 1531; in the data active = binding response below about 67% or above about 130%
GRK2 CP1: human GRK2 inhibition confirmation, cherry pick 1; shares compounds with GRK2 aptamer HTS; bead-bound GRK2, FAM-aptamer displacement, flow cytometry; aptamer displacement, % at 10 µM; 2,000 compounds, 4% hits;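 active = aptamer displacement above 40%, near three times the noise of non-fluorescent compounds, on plates passing quality checks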;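 also: negative values mostly reflect intrinsic compound fluorescence rather than true enhancement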
Aptamer quench: fluorescent aptamer quenching in GRK2 counter-screen dose response | shares compounds with GRK2 aptamer HTS | Fluorescent RNA aptamer beads, flow cytometry; active compounds read high | fluorescence change (kMESF span), kMESF (concentration not given with the values) | 110 tested, under 10 active | AID 504521;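 active = compounds whose bead fluorescence drops by more than 37 kMESF across the dose range, marking them as dye quenchers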
Aptamer quench SP: counter-screen for GRK2 aptamer inhibitors: fluorescent aptamer quenchers; shares compounds with GRK2 aptamer HTS; Carboxyfluorescein RNA aptamer on beads, flow cytometry quenching; active compounds read low; fluorescence response (% of DMSO), % at 10 µM; 2,000 tested, under 10 active; AID 504580;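 active = compounds that quench the bead-bound fluorescent RNA probe, cutting fluorescence to under half of the solvent control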;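 also: counterscreen run without GRK2 so only probe quenching by compound is measured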
GRK2 confirm 2: confirmation of human GRK2 inhibitors binding RNA aptamer site; shares compounds with GRK2 aptamer HTS; bead-bound GRK2, FAM-aptamer displacement, flow cytometry; inhibition of aptamer binding, % at 10 µM; 360 tested, under 10 active;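 active = inhibition of aptamer binding above 40%, about triple the noise seen with nonglowing compounds, on plates passing quality control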;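 also: negative values mostly come from compounds that fluoresce themselves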
FAM quench SP: counter-screen for GRK2 binding hits: quenchers of fluorescent RNA aptamer; shares compounds with GRK2 aptamer HTS; carboxyfluorescein RNA aptamer beads, flow cytometry quenching; active compounds read low; fluorescence response vs DMSO, % at 10 µM; 360 tested, under 10 active; AID 588494;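 active = response vs DMSO under 50%, meaning signal dropped by over half, treated as fluorescence quencher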;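 also: labelled aptamer on streptavidin beads without GRK2 as a quench counter-screen; 100% = bead fluorescence of DMSO wells and lower means quenching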
Starred values were filed as active, the others as inactive; . = not tested or not shown.

SMILES	GRK2 aptamer HTS	MEKK2 mut-MEK5	MEKK3 PB1 HTS	MEKK2wt PB1 HTS	GRK2 CP1	Aptamer quench SP	others
CSCc1cc(N(C)C)nc(SCc2ccc(Cl)c(Cl)c2)n1	76*	5	101	106	1	55
Cc1ccccc1NC(=O)c1c(Cl)nc(C)c(Cl)c1C	2	-1	104	104	.	.
O=C(c1ccc(CSc2nc3ccncc3[nH]2)cc1)N1CCCCCC1	68*	-5	91	93	0	94
Cc1cc(=O)n2nc(N3CCCC(C(=O)NCc4ccccc4C)C3)sc2n1 (stereo not given)	0	3	101	104	-3	97
O=C(c1ccccc1)C1CCN(C(=O)c2c(F)cccc2F)CC1	6	1	103	102	.	.
O=C(NN=C(Cc1ccccc1)Cc1ccccc1)c1ccccc1F	86*	-2	99	96	1	101
CCn1c(SCC(=O)OC)nc2sc3c(c2c1=O)CCC3	9	2	98	101	.	.	GRK2 confirm 2=14;FAM quench SP=100
O=C(COc1ccccc1N1C(=O)c2ccccc2C1=O)c1ccc(Cl)cc1	73*	4	101	102	-8	98
O=C(N/N=C/c1ccc(Br)s1)c1ccc([N+](=O)[O-])cc1	78*	-2	90	95	-26	99
CCc1ccc(Nc2nnc(SCC(=O)NC(=O)CN3CCCC3=O)s2)cc1	45*	.	.	.	19	102
Cc1c(NC(=O)OC(C)C)sc(=S)n1C	34	0	78	98	0	117
CCN(CC)S(=O)(=O)c1ccc(N2CCOCC2)c(NC(=O)CC23CC4CC(CC(Br)(C4)C2)C3)c1	100*	-3	98	96	.	.	GRK2 confirm 2=0;FAM quench SP=96
Cc1ccc2c(c1)c1c(n2CCc2ccc(C)nc2)CCN(C)C1	0	.	.	.	.	.
Cc1noc(C)c1S(=O)(=O)N(CC(=O)NC1CCCC1)c1ccc(C(C)C)cc1	0	-1	101	98	.	.
CCOC(=O)C1CCCCN1Cc1ccc(F)cc1 (stereo not given)	75*	-4	95	94	0	102
CC(C)C(C(=O)O)N1C(=O)/C(=C/C=C/c2ccco2)SC1=S (stereo not given)	95*	-3	100	97	55*	96	Aptamer quench=5.8
C=CCC(CC(O)COCCC)C(=O)NNC(=S)Nc1ccccc1 (stereo not given)	46*	8	105	102	-5	92
O=C(O)C1C2C=CC(CC2)C1C(=O)O (stereo not given)	60*	-15	97	100	52*	100	Aptamer quench=-0.4
O=C(CN1C(=O)COc2ccc(S(=O)(=O)N3CCOCC3)cc21)Nc1cccc(Cl)c1	66*	1	101	101	-5	101
COc1ccc(NC(=O)CCS(=O)(=O)c2ccccc2)c(OC)c1	2	6	107	96	.	.
O=C(Nc1ccccc1C(=O)O)c1cc(S(=O)(=O)N2CCOCC2)c(Br)s1	4	5	106	103	.	.
O=C(O)CSc1nc2sc3c(c2c(=O)n1-c1ccccc1)CCC3	3	14	109	105	.	.	GRK2 confirm 2=-22;FAM quench SP=104
CCOc1cc2[nH]c(=S)n(C3CC3)c(=O)c2cc1OCC	41*	-2	107	103	15	98
Cc1cc(OCC(=O)OCC(=O)NC2CCCCC2C)ccc1Cl (stereo not given)	0	.	.	.	.	.
Cc1cc(C(=O)NC2CCCN(Cc3ccc(Cl)cc3)C2)n(C)n1 (stereo not given)	0	2	102	105	.	.
SMILES	GRK2 aptamer HTS	MEKK2 mut-MEK5	MEKK3 PB1 HTS	MEKK2wt PB1 HTS	GRK2 CP1	Aptamer quench SP	others
O=C(COC(=O)Cc1ccc(Cl)cc1)NCc1ccco1	59*	.	.	.	33	98
Cc1cnc(C(=O)OCC(=O)c2ccc(C)s2)cn1	45*	.	.	.	-1	103
COc1ccc(-c2cc(C(=O)N(C)Cc3nc4ccccc4c(=O)[nH]3)c3ccccc3n2)cc1OC	29	.	.	.	0	101
CSc1ccc(C2CC(=O)Nc3c2c(=O)n(C)c(=O)n3C)cc1 (stereo not given)	85*	1	97	99	1	98
O=C(NCCc1ccccc1)c1oc2ccccc2c1COc1ccccc1	69*	0	101	107	-4	98
Cn1cnc([N+](=O)[O-])c1Sc1ncnc2nc[nH]c12	3	-5	99	95	.	.
NC(=O)C[C@H]1NC(=O)[C@H](CCC(=O)O)NC(=O)c2cc([N+](=O)[O-])cc(I)c2NCCC[C@@H](C(N)=O)NC1=O	0	2	93	103	.	.
COc1ccc(C(=O)NCC(=O)N2CCN(c3ccc(F)cc3)CC2)cc1	0	0	101	103	.	.
Cc1nc(C(C)N(C)Cc2nc(-c3ccc4c(c3)OCO4)no2)c(C)s1 (stereo not given)	0	-11	91	90	.	.
Cc1ccc(N2CC(C(=O)N3CCCCCC3)CC2=O)cc1 (stereo not given)	0	5	101	106	.	.
O=C(NC1CCCCC1)C(c1cccnc1)N(C(=O)c1csnn1)C1CCCC1 (stereo not given)	0	3	116	109	.	.
Cc1ccc2nc(SCC(=O)Nc3cccc(F)c3)nc(=O)n2c1	100*	.	.	.	1	99
CCCCN(C(=O)CSc1nnc(-c2ccc(OC)cc2)n1C(C)C)c1c(N)n(Cc2ccccc2)c(=O)[nH]c1=O	0	10	97	108	.	.
Cn1c(-c2ccc3nc(N)sc3c2)nc2cc(N)ccc21	52*	0	97	86	4	96
CCCc1cc(C(=O)OC)c2ccccc2n1	0	5	109	110	.	.
Cc1ccc(Cl)cc1N1CCN(S(=O)(=O)c2cn(C)cn2)CC1	7	-1	101	102	.	.
COc1cc2c(cc1OC)CN(C(=O)CN1CCN(S(=O)(=O)c3ccccc3)CC1)CC2	0	1	101	100	.	.
CCc1ccc(NC(=O)CSc2nc3ccccc3nc2N2CCCCC2)cc1	69*	-3	99	95	-2	92
Cc1cnc(NC(=O)CCNC(=O)c2ccc([N+](=O)[O-])cc2)s1	1	7	104	101	.	.

Screening data from PubChem.
